Test results: PubChem BioAssay AID743356 (Broad Institute, 2014)
Activity calls are given as the source filed them.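 How the source made its calls: active means compounds that cut cell viability with a fitted half-maximal dose no more than twice the top valid dose; inconclusive means flat curve inhibiting 30 to 70%, or a poor fit; inactive means the rest, including any rise in viability.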

Test: viability loss in A549 lung cells – cell-based, luminescence, dry powder, set 10, cytotoxicity control, dose response (AID 743356)
Conditions: CellTiter-Glo ATP luminescence, 72 h; at 26 µM unless noted

Structure (SMILES)	max inhibition of viability %, hits give high values
COCC(=O)N1CC[C@@H]2[C@@H](CO)N(C)c3ccc(-c4cccc(F)c4)cc3[C@@H]21	-10.3% (inactive)
CN1c2ccc(-c3cccc(F)c3)cc2[C@H]2[C@H](CCN2C(=O)Cc2cccnc2)[C@H]1CO	-2.44% (inactive)
COc1ccc(NC(=O)N2CC[C@@H]3[C@@H](CO)N(C)c4ccc(-c5ccc(F)cc5)cc4[C@@H]32)cc1	-9.64% (inactive)
CNC(=O)c1ccc(N2CCN(C(=O)c3ccc4c(c3)OCO4)CC2)cc1	-22.9% [at 0.0015 µM] (inactive)
COc1ccccc1NC(=O)N1CC[C@@H]2[C@@H](CO)N(C)c3ccc(-c4cccc(F)c4)cc3[C@@H]21	-10.1% [at 23.5 µM] (inactive)
CNS(=O)(=O)c1ccc(N2CCN(C(=O)c3ccc4c(c3)OCO4)CC2)cc1	21.4% [at 0.003 µM] (inactive)
CN1c2ccc(-c3ccc(F)cc3)cc2[C@H]2[C@H](CCN2C(=O)Nc2ccc(F)cc2)[C@H]1CO	18.3% [at 0.05 µM] (inactive)
CN1c2ccc(-c3cccc(F)c3)cc2[C@H]2[C@H](CCN2C(=O)Cc2ccccc2)[C@H]1CO	-6.91% [at 23.5 µM] (inactive)
CN1c2ccc(-c3cccc(F)c3)cc2[C@H]2[C@H](CCN2C(=O)Nc2ccccc2F)[C@H]1CO	-15.8% [at 23.5 µM] (inactive)
CC(=O)c1ccc(N2CCN(C(=O)c3ccc4c(c3)OCO4)[C@H](C)C2)cc1	9.13% [at 12 µM] (inactive)
CC(=O)c1ccc(N2CC3(CN(C(=O)c4ccc5c(c4)OCO5)C3)C2)cc1	-11.2% [setting not given] (inactive)
CC(=O)c1ccc(N2CCN(C(=O)c3ccccc3Cl)CC2)cc1	15.7% [at 0.195 µM] (inactive)
CCC(=O)N1CC[C@@H]2[C@@H](CO)N(C)c3ccc(-c4ccc(F)cc4)cc3[C@@H]21	-5.87% [at 0.09 µM] (inactive)
CC(=O)c1ccc(N2CCN(C(=O)c3ccc4c(c3)OCO4)CC2)cc1	20.5% [at 0.8 µM] (inactive)
COc1ccccc1C(=O)N1CCN(c2ccc(C(C)=O)cc2)CC1	13.9% [at 0.012 µM] (inactive)
CN(C)C(=O)c1ccc(N2CCN(C(=O)c3ccc4c(c3)OCO4)CC2)cc1	10.1% [at 0.1 µM] (inactive)
CN1c2ccc(-c3ccc(F)cc3)cc2[C@H]2[C@H](CCN2C(=O)Nc2cc(F)ccc2F)[C@H]1CO	-3.91% [at 23.5 µM] (inactive)
CN1c2ccc(-c3ccc(F)cc3)cc2[C@H]2[C@H](CCN2C(=O)Cc2cccnc2)[C@H]1CO	13.9% [at 0.0007 µM] (inactive)

Structure (SMILES)	max inhibition of viability %, hits give high values
COC(=O)CCCCCCC(=O)N1CC[C@@H]2[C@@H](CO)N(C)c3ccc(-c4cccc(F)c4)cc3[C@@H]21	8.86% [at 6 µM] (inactive)
CC(=O)c1ccc(N2CCN(C(=O)c3ccccc3F)CC2)cc1	10.7% [at 0.012 µM] (inactive)
CC(=O)c1ccc(NCCNC(=O)c2ccc3c(c2)OCO3)cc1	9.33% [at 0.0007 µM] (inactive)
COc1ccc(NC(=O)N2CC[C@@H]3[C@@H](CO)N(C)c4ccc(-c5cccc(F)c5)cc4[C@@H]32)cc1	-13.8% [at 0.0235 µM] (inactive)
CN1c2ccc(-c3cccc(F)c3)cc2[C@H]2[C@H](CCN2C(=O)CCCCCCC(=O)O)[C@H]1CO	-12.9% (inactive)
CN1c2ccc(-c3ccc(F)cc3)cc2[C@H]2[C@H](CCN2C(=O)Cc2ccccn2)[C@H]1CO	-16.3% (inactive)
CN1c2ccc(-c3cccc(F)c3)cc2[C@H]2[C@H](CCN2C(=O)c2ccc3c(c2)OCO3)[C@@H]1CO	-9.58% (inactive)
COc1ccccc1NC(=O)N1CC[C@@H]2[C@@H](CO)N(C)c3ccc(-c4ccc(F)cc4)cc3[C@@H]21	13.3% [at 0.0015 µM] (inactive)
CN1c2ccc(-c3cccc(F)c3)cc2[C@@H]2[C@@H](CCN2C(=O)c2ccc3c(c2)OCO3)[C@H]1CO	-9.13% (inactive)
COC(=O)c1ccc(N2CCN(C(=O)c3ccc4c(c3)OCO4)CC2)cc1	15.6% [at 0.1 µM] (inactive)
CN1c2ccc(-c3cccc(F)c3)cc2[C@@H]2[C@@H](CCN2C(=O)c2ccc3c(c2)OCO3)[C@@H]1CO	-3.11% (inactive)
CC(C)NC(=O)N1CC[C@@H]2[C@@H](CO)N(C)c3ccc(-c4ccc(F)cc4)cc3[C@@H]21	12.6% [at 0.05 µM] (inactive)
CN1c2ccc(-c3cccc(F)c3)cc2[C@H]2[C@H](CCN2C(=O)CCCCCCN)[C@H]1CO	15.1% [at 0.0004 µM] (inactive)
CCCNC(=O)N1CC[C@@H]2[C@@H](CO)N(C)c3ccc(-c4ccc(F)cc4)cc3[C@@H]21	-28.2% [at 0.38 µM] (inactive)
CC(C)NC(=O)N1CC[C@@H]2[C@@H](CO)N(C)c3ccc(-c4cccc(F)c4)cc3[C@@H]21	14.2% [setting not given] (inactive)
CCCCCCCC(=O)N1CC[C@@H]2[C@@H](CO)N(C)c3ccc(-c4cccc(F)c4)cc3[C@@H]21	20.6% [at 0.006 µM] (inactive)
COc1cccc(NC(=O)N2CC[C@@H]3[C@@H](CO)N(C)c4ccc(-c5cccc(F)c5)cc4[C@@H]32)c1	-9.56% (inactive)
